# Data as given in article PMC4336329 (PLoS ONE, 2015).
# The whole screen tested about 310,000 compounds, of which about 14,000 (4.5%) showed an effect of 50% or more. Effects have a minus sign here. The list comes from a sample in which strong results are over-represented; it also holds similar structures and randomly drawn compounds.
# Biological target: human ether-à-go-go-related gene (hERG) potassium channel (human, UniProt Q12809)
# Assay: primary screen, population patch clamp on CHO cells stably expressing hERG; higher = less effect of the substance
# 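Note: peak tail current of the secondary pulse compared with the same well before compound.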
# human ether-à-go-go-related gene (hERG) potassium channel, sequence (Q12809 whole entry, looked up): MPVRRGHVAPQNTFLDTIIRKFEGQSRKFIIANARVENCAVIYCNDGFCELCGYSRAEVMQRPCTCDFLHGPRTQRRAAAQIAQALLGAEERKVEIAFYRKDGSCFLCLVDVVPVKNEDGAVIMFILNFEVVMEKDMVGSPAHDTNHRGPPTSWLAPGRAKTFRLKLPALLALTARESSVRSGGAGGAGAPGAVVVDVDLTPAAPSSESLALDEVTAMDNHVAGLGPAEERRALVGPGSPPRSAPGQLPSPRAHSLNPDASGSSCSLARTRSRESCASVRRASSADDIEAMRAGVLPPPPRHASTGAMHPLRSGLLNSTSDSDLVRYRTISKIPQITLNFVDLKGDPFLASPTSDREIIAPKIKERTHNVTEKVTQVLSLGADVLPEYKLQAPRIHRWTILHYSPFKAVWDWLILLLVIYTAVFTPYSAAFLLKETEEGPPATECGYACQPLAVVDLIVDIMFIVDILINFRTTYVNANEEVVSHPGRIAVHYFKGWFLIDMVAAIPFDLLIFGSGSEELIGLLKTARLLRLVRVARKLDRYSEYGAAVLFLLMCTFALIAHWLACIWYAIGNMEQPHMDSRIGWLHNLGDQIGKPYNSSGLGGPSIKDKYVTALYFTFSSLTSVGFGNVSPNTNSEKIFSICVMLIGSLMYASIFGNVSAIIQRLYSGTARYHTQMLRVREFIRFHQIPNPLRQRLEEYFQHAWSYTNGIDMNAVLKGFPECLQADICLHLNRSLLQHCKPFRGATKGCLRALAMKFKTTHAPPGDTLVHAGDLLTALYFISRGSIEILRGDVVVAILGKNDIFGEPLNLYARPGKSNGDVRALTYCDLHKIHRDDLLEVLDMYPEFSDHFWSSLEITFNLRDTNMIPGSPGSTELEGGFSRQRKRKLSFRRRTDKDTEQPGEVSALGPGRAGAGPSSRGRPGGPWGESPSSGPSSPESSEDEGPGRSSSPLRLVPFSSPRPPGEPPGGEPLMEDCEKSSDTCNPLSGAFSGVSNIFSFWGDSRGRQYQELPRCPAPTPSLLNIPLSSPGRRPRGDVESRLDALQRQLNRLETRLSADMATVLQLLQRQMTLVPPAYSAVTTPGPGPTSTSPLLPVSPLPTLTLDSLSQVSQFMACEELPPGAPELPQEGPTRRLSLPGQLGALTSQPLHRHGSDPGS
row,SMILES,"hERG current change (%, negative = inhibition) at 10uM [%]"
1,O=c1cc2c(nn1Cc1ccccc1)-c1ccccc1CC2,-17.6
2,COC(=O)C(C)Oc1ccc2c3c(c(=O)oc2c1)CCCCC3 (stereo not shown),-59.2
3,Cc1cccc(S(=O)(=O)NNC(=O)c2cc(-c3ccc(F)cc3)nc3ccccc23)c1,28.5
4,O=C(CN1C(=O)/C(=C/c2ccccc2)Sc2ccccc21)NCCCN1CCOCC1,-42.8
5,CC(=O)N1CCN(c2ccc(S(C)(=O)=O)cc2[N+](=O)[O-])CC1,-12.7
6,O=C(CSc1nnc(-c2ccc(O)cc2)n1Cc1ccccc1)NNC(=O)c1ccc(Br)cc1,-4.24
7,CN(C)S(=O)(=O)c1ccc(Cl)c(NC(=O)CN2CCCC2)c1,11.5
8,COc1cccc(CNC(=O)C(=O)N2CCC3(CC2)OCCN3S(=O)(=O)c2ccc(C)cc2)c1,-57
9,COC(=O)c1ccc2c(c1)S(=O)(=O)NC(=NCCCN1CCOCC1)S2.Cl,-1
10,CC(=O)n1cc([C@H]2C=C(C(=O)Nc3ccccc3)O[C@@H](OCc3ccc(CO)cc3)C2)c2ccccc21,-2.85
11,Cc1cc(N/N=C/c2ccccc2O)nc(N2CCOCC2)n1,6.96
12,Cc1c(-c2cc[n+]([O-])cc2)oc2ccc(Br)cc2c1=O,-54.2
13,CCN1CCN(c2ccc(NC(C)=O)cc2Cl)CC1,-1.19
14,O=C(CN(C(=O)c1ccc(Cl)cc1)N1C(=O)C2CCCCC2C1=O)c1ccc(Cl)cc1 (stereo not shown),15.1
15,COc1cccc(C(=O)N2CCN(C3CCC(c4ccccc4)CC3)CC2)c1OC.O=C(O)C(=O)O (stereo not shown),-10.1
16,Cc1cccc(NC(=O)COc2coc(CN3CCc4ccccc4C3)cc2=O)c1,-8.19
17,CC(C)NC(=O)CCCc1cn(C)c2ccccc12,18.1
18,O=[N+]([O-])c1cc(C(F)(F)F)ccc1N1CCC(O)CC1,0.342
19,COc1ccc(S(=O)(=O)N2CCOCC2)cc1C(=O)N1CCCCC1,-31.6
20,CC(/C=C/c1ccccc1)=N/NC(=O)c1cnccn1,2.83
21,CC(C)(C)OC(=O)N1CCC(c2c(C(=O)NCC3CCN(C4CCCC4)C3)cnn2-c2ccc(F)cc2)CC1 (stereo not shown),-50.5
22,Nc1nc(SCc2nc3scc(-c4cccs4)c3c(=O)[nH]2)n[nH]1,18.9

row,SMILES,"hERG current change (%, negative = inhibition) at 10uM [%]"
1,CCNCc1cc(Cl)c(OCc2ccccc2)c(OCC)c1.Cl,-8.51
2,COCCn1c(-c2ccc(OC(F)(F)C(F)C(F)(F)F)cc2)nc2c1c(=O)[nH]c(=O)n2CC(C)C (stereo not shown),-19.5
3,CCOCCn1c(SCc2ccc(F)cc2)nc2c1c(=O)[nH]c(=O)n2C,-19.5
4,CC(O)CN1CC(O)=C(c2nc3ccccc3s2)C1=N (stereo not shown),3.89
5,O=[N+]([O-])c1ccc(Cc2ccncc2)cc1,-26.9
6,NC(=O)c1c(NC(=O)C2c3ccccc3Oc3ccccc32)sc2c1CCCCC2,6.4
7,O=C(NCc1nnc(SCC(=O)N2CCCC2)o1)c1ccc(F)cc1,14.3
8,CNC(=S)N1CCN(c2ccc(Cl)c(Cl)c2)CC1,-6.17
9,Cc1ccc(S(=O)(=O)N(C)CC(=O)N2CCN(Cc3ccc4c(c3)OCO4)CC2)cc1,-66.6
10,CN(C)CCCN(C(=O)c1ccc(S(=O)(=O)N(C)C)cc1)c1nc2ccc(F)cc2s1.Cl,-32.9
11,O=c1c2ccccc2nc2c3ccccc3c(NCCN3CCOCC3)nn12,-72.2
12,CC1CCCCN1Cc1c(O)ccc2c(=O)c(-c3ccccc3)coc12 (stereo not shown),-38.2
13,Cl.O=C(c1ccco1)N1CCN(C/C=C/c2ccccc2)CC1,-38
14,COc1ccc(C(=O)c2cc([N+](=O)[O-])ccc2N2CCOCC2)cc1,-23.5
15,O=C(Nc1ccc(Cl)c(C(F)(F)F)c1)C(=O)N1CCCCC1,-1.61
16,Cc1ccc(-c2nc(C(F)(F)F)cc(=O)[nH]2)cc1,12.7
17,O=C(CN1CCN(Cc2ccccc2)CC1)N/N=C/c1cccnc1,-12.8
18,CCOC(=O)N1CCN(Cc2nc3cc([N+](=O)[O-])ccc3n2CC)CC1,-51.9
19,Cc1ccc(C(=O)NCCN(C)C)cc1C,7.22
20,CCCNC(=O)C1CC2Cn3c(nc4ccccc43)C2N1C (stereo not shown),12.8
21,COc1ccc(C)cc1NC(=O)CSc1ccc(Cl)cc1,11.1
22,Cc1ccc(Cn2nnnc2CN2CCC(n3nnc4ccccc43)CC2)cc1.Cl,-53.9

row,SMILES,"hERG current change (%, negative = inhibition) at 10uM [%]"
1,Cc1ccc(C(C)C)c(OCC(O)CN2CCOCC2)c1 (stereo not shown),-2.99
2,COc1ccc(OCC(O)Cn2c(=N)n(Cc3ccccc3)c3ccccc32)cc1.Cl (stereo not shown),-73.5
3,BrC(=C\c1ccccc1)/C=N/Nc1ccc2nncn2n1,-21.6
4,O=S(=O)(Nc1ccccc1Cl)c1cc(NC(=S)NCCN2CCOCC2)ccc1Cl,14
5,CCS(=O)(=O)NCc1nnc2n1-c1ccc(Br)cc1C(c1ccccc1Cl)=NC2,-49
6,CCN(CC)Cc1c(O)ccc2c(=O)c(-c3ccc(Cl)cc3)coc12,-58.4
7,CCOC(=O)c1cc(NC(=O)CN2CCCC2)cc(C(=O)OCC)c1,-16.2
8,CCOc1cc(CNCCc2ccc(S(N)(=O)=O)cc2)ccc1OCc1ccc(Cl)cc1.Cl,-18.5
9,CCN1CCN(C(=S)c2ccc(OC)cc2)CC1,-64.8
10,Cc1cc(C(=O)N(C)CC2CCCN(CCc3ccc(F)cc3)C2)c(C)o1 (stereo not shown),-75.7
11,COc1ccc(/C=C/C(=O)NC(=S)Nc2ccc(N3CCN(C(C)=O)CC3)cc2)cc1,12.2
12,O=C(CN1CCN(c2ccc(O)cc2)CC1)Nc1ccc(SC(F)F)cc1,-74.7
13,CC(=O)Nc1ccccc1OC(=O)N(C)C,2.41
14,COc1cc(CN2CCCC(CO)(Cc3cccc(Cl)c3)C2)cc2c1OCO2 (stereo not shown),-68.1
15,CCOc1ccccc1C(=O)NC(C(=O)NCc1ccc(F)cc1)C(C)C (stereo not shown),-14.7
16,CCOc1nc(Nc2ccc([N+](=O)[O-])cc2)nc(NC(C)(C)C)n1,12.2
17,Cc1ccc(SCC(=O)NCc2ccco2)cc1,3.39
18,CCCC(=O)C1=C(O)C(C(=O)OC)C(C)(C)CC1=NC(C)C (stereo not shown),15.1
19,O=C(OCc1c(F)cccc1Cl)c1cc([N+](=O)[O-])ccc1N1CCOCC1,3.43
20,COc1cccc(C(C(=O)NC2CCCC2)N(C(=O)c2ccco2)c2ccc(-n3cnnn3)c(C)c2)c1OC (stereo not shown),8.33
